Assay outcomes from PubChem.
CHX counter – counter-screen for Shiga toxin inhibitors: cycloheximide protein synthesis inhibition; 300,000 compounds, 12% hits; cell reporter, cycloheximide protein synthesis inhibition counterscreen; max response, %; in the data active = max response mostly above about 13%, no sharp cut-off; inactive = mostly below about 14%; note: read at 38.3 µM for the half of the compounds with a filed dose
Sm TGR inh – blocks Schistosoma mansoni thioredoxin glutathione reductase | purified TGR, DTNB reduction, TNB absorbance 405 nm | Potency, µM (doses to about 114 µM), actives largely listed as inhibitors | 360,000 compounds, 3% hits; note: nearly all actives have a fitted effect of over 60% in size
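TGR 20 nM + NADPH 100 uM (dispensed conc.), cpd preinc 15 min RT; start with NADPH (500 uM addition) then DTNB (15 mM addition). Kinetic TNB absorbance, 405 nm filter. Four-parameter Hill fit across titration.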
Pf growth 48h – inhibits P. falciparum growth in the first generation, 48 h; Potency, µM (doses to about 28.7 µM), most hits filed as inhibitors; 310,000 compounds, 5.9% hits; P. falciparum luciferase growth in erythrocytes, 48 h
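Read-out is firefly luciferase luminescence from an integrated reporter in P. falciparum, so falling signal marks reduced parasite growth. Infected erythrocytes were at 2% hematocrit and 0.1% parasitemia (final) in Albumax-supplemented RPMI 1640.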
NS1 inh – blocks influenza NS1 protein function. Potency, µM (top dose mostly 46.1 µM). 270,000 compounds, 0.4% hits; calls by dose curve; note: actives are rising curves; nearly all actives have a fitted effect of over 50% in size
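OD600 was taken as the measure of yeast growth restored by compound in an NS1-expressing S. cerevisiae strain. Cells had been washed out of glucose medium and diluted 1:100 into galactose -URA medium, pH 6.0.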
Shiga toxin inh – inhibitors of Shiga toxin in Vero cells. 290,000 compounds, 9.2% hits. Vero cells, Shiga toxin protein synthesis inhibition reporter. AID 2315. inhibition, % at 38.7 µM; in the data active = inhibition mostly above about 28%, no sharp cut-off; inactive = mostly below about 43%
Pf growth 96h – P. falciparum growth inhibition at 96 hour, primary screen for plastid delayed-death inhibitors; AID 504834; P. falciparum luciferase reporter growth, 96 h; Potency, µM (highest dose often 28.7 µM), hits mostly inhibitors; 320,000 compounds, 6.9% hits
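P. falciparum expressing integrated firefly luciferase grown in erythrocytes (2% hematocrit, 0.05% parasitemia final) with compounds for 96 hours at 37 C, 5% CO2. Growth inhibition read as loss of luminescence after adding luciferase detection reagent.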
A number is an active result; . = inactive; ? = inconclusive; / = no result given; + = active, no number; [ ] = dose if it differs, or a comment. Shown are actives, neighbours in structure and some others; about 21% of the full set was active somewhere. Unless noted, calls come from the whole dose curve; as a rule, active = well fitted curve in the direction sought with a large enough effect; inconclusive = small, poorly fitted or top-dose-only effect, or another doubt; inactive = no such curve, though single readings can be large; an effect the other way counts as inactive or inconclusive.

SMILES	CHX counter	Sm TGR inh	Pf growth 48h	NS1 inh	Shiga toxin inh	Pf growth 96h
O=C(NC1CCCCC1)[C@H](CSCc1ccccc1)N1Cc2ccccc2C1=O	.	.	?	.	.	?
CN(C(=O)c1ccc(NC(=O)c2ccco2)cc1)c1ccccc1	35	.	.	.	77	.
O=C(/C=C/c1ccccc1)Nn1cnnc1	.	.	.	.	.	15µM
CCOc1ccc(Nc2cc(C)c(C#N)c3nc4ccccc4n23)cc1	/	.	/	/	/	/
c1ccc2c(COn3nnc4ccccc43)cccc2c1	54	.	/	.	87	.
CCc1ccc(N2C(=O)c3sc4nnc(-c5ccccc5)c(=O)n4c3C2=O)cc1	.	10µM	.	.	.	.
COc1ccccc1CN(C)C(=O)C(c1ccccc1)c1ccccc1	.	.	?	.	.	?
CSCC[C@H](NC(=O)[C@H](CCCNC(=N)N)NC(=O)[C@H](Cc1ccc(O)cc1)NC(=O)[C@@H]1CCCN1C(=O)CNC(=O)[C@H](CCC(=O)O)NC(=O)[C@H](CC(=O)O)NC(=O)[C@H](CCCCN)NC(=O)[C@H](CCCCN)NC(=O)[C@H](CCC(=O)O)NC(=O)[C@H](C)N)C(=O)N[C@@H](CCC(=O)O)C(=O)N[C@@H](Cc1cnc[nH]1)C(=O)N[C@@H](Cc1ccccc1)C(=O)N[C@@H](CCCNC(=N)N)C(=O)N[C@@H](Cc1c[nH]c2ccccc12)C(=O)NCC(=O)N[C@@H](CO)C(=O)N1CCC[C@H]1C(=O)N1CCC[C@H]1C(=O)N[C@@H](CCCCN)C(=O)N[C@@H](CC(=O)O)C(=O)O	.	/	/	/	.	/
O=C(CSc1nnc(CCCOc2ccc(Cl)cc2Cl)o1)Nc1ccc(C(=O)O)cc1	.	.	.	.	.	?
COc1ccc(C(=O)NC2CC2)cc1OC1CCN(Cc2ccc(F)cc2F)CC1	.	.	?	.	.	?
COc1ccc(OC)c(S(=O)(=O)N2CCC3(CC2)OCCN3S(=O)(=O)c2cccs2)c1	/	.	?	/	/	10µM
O=C(Nc1ccc(N2CCOCC2)c(Cl)c1)c1cc(F)c(F)cc1Cl	18.9	.	.	.	.	/
Cc1ccc(NS(=O)(=O)c2cc([N+](=O)[O-])ccc2N/N=C/c2sc(N3CCOCC3)nc2-c2ccccc2)c(C)c1	.	.	?	.	.	?
Cc1nc(-c2ccc3c(c2)CCC(=O)N3)cs1	29	.	.	.	65	.
COc1ccc([C@H]2CC(=O)C=C(c3ccc(C)c([N+](=O)[O-])c3)C2)cc1	/	.	.	/	/	.
CC(=O)Oc1ccccc1C1C[C@]2(C)CC(=O)NC2N1C(C)=O (stereo partly specified)	.	.	?	.	.	?
NC(=O)c1ccc(N2CCNC(=O)C2)c([N+](=O)[O-])c1	.	.	.	.	.	.
CC(=O)c1cccc(S(=O)(=O)N2CCCC(c3nc(-c4ccc(C)o4)no3)C2)c1 (stereo unspecified)	.	50µM	?	.	.	/
CCNC(=S)Nc1sc2c(c1C#N)CCC(C)C2 (stereo unspecified)	.	.	?	.	.	5.86µM
COc1ccc(N(CC(=O)NCCc2cccc(C)c2)S(=O)(=O)c2c(C)noc2C)cc1	.	.	?	.	.	2.62µM
COc1cc(OC)c(NC(=O)c2oc3ccc4c(c3c2C)C(=O)CC(C)(C)O4)cc1Cl	/	.	/	/	/	/
COc1ccccc1C(=O)Nc1ccc(-c2nc3cc(C)cc(C)c3o2)cc1	/	.	/	/	/	/
O=c1c2oc3ccccc3c2n(Cc2ccccc2Cl)c(=O)n1Cc1ccc2c(c1)OCO2	/	.	/	/	/	/
C=CC(=O)N(CCC)C(c1ccccc1)c1ccccc1OC (stereo unspecified)	/	.	13.1µM	/	/	?
COC(=O)C1=NN(c2ccccc2OC)C2C(=O)N(c3ccccc3OC)C(=O)C12 (stereo unspecified)	.	.	.	.	.	.
SMILES	CHX counter	Sm TGR inh	Pf growth 48h	NS1 inh	Shiga toxin inh	Pf growth 96h
Cc1ccc(NC(=O)CNC(=O)CC23CC4CC(CC(C4)C2)C3)c(O)c1	/	.	?	/	/	?
COc1ccc(CN2CCN(C3CCSCC3)CC2CCO)c(C)c1C (stereo unspecified)	.	35.5µM	.	.	.	.
CCOc1cc(C)c(C(C)C)cc1S(=O)(=O)N1CC(C)OC(C)C1 (stereo unspecified)	.	.	13.1µM	.	.	/
CCc1ccc2nc3sc(C(=O)O)cc3cc2c1	.	.	?	.	.	.
Cc1cccc(-n2ncc3c(N4CCCC4)ncnc32)c1	32	.	.	.	86	/
CCOC(=O)c1sc(NC(=O)CCCn2nc([N+](=O)[O-])c(Cl)c2C)c(C(=O)OCC)c1C	.	.	.	.	.	1.3µM
Cc1[nH]c2ccc3ncccc3c2c1C	15	.	.	.	.	?
Cc1ccc(-n2c(O)c(C=NCCN(C)C)c(=O)[nH]c2=O)cc1	.	.	.	.	.	.
O=c1c2sc(-c3ccccc3)cc2nc2n1CCC2	23.8	.	.	.	25.6	.
CC1(C)O[C@H]2C[C@@H]3[C@H]4CCC5=CC(=O)CC[C@@]5(C)[C@]4(F)[C@@H](O)C[C@@]3(C)[C@@]2(C(=O)CCl)O1	/	/	5.1µM	/	/	4.1µM
Cn1c(=N)n(CC(=O)c2ccc(F)cc2)c2ccccc21	37	.	/	.	68	.
